Laboratory results as given in PubChem BioAssay (EPA / NIEHS).
Records with an inconclusive call do not appear. The source made the active and inactive calls. Rule for the calls, unless noted: active = hit-call score of the fitted dose curve at least 0.9, where 1 is the maximum; inactive = score below 0.9.

Assays:
[1] = ATG_M_06_TRANS: Attagene TRANS-FACTORIAL HepG2 Assay for M06 Transcription Factor (Internal Marker) (AID 2282983; active = hit-call score of the fitted dose curve at least 0.9, where 1 is the maximum;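 note: reporter transcript level by RT-PCR then capillary electrophoresis fluorescence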); settings: HepG2 Attagene TRANS M06 internal marker reporter
Procedure, shortened: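 Internal-marker background readout from a multiplexed TRANS reporter system in HepG2; 24 h dosing; mRNA induction quantified by RT-PCR plus capillary electrophoresis fluorescence; DMSO as negative control and baseline.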

[2] = molecular target: Nuclear respiratory factor 1 (Homo sapiens) (UniProt Q16656); experiment: ATG_NRF1_CIS: Attagene CIS-FACTORIAL HepG2 Assay for human Nuclear Respiratory Factor 1 (NRF1) Orphan Gene (AID 2282987); settings: HepG2 NRF1 cis-element reporter, Attagene multiplex; actives raise or lower the signal
Chain of Nuclear respiratory factor 1 (Homo sapiens) (Q16656 whole entry, looked up): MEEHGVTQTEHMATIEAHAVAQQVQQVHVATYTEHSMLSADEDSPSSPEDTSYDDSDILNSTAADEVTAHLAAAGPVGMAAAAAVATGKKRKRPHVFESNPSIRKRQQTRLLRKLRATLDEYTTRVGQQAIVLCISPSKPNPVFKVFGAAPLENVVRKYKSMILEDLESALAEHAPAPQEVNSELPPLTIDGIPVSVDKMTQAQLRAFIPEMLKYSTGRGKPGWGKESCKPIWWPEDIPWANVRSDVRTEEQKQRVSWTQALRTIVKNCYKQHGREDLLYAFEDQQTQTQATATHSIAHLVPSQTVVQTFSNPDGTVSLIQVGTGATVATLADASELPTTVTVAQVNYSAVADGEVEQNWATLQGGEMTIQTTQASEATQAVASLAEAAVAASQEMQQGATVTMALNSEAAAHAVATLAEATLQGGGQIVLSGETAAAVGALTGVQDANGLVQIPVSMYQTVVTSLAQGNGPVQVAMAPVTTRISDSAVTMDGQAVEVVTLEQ
Procedure, shortened: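 HepG2 cells transiently transfected with multiple reporter transcription units under cis-regulatory promoter control, so endogenous transcription-factor activity is read. After 24 h compound exposure, reporter mRNA quantified by RT-PCR, fluorescent labelling, HpaI digestion and capillary electrophoresis; bidirectional fitting versus DMSO.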

[3] = ATG_NFI_CIS: Attagene CIS-FACTORIAL HepG2 Assay for human Nuclear Factor I (NFI) (AID 2282989); settings: HepG2 cis-regulatory reporter, NFI response element transcription; actives raise or lower the signal
Procedure, shortened: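 Cells: human liver HepG2, transiently transfected with promoter-regulated reporter transcription units. Exposure 24 h. Detection: fluorescent RT-PCR products separated by capillary electrophoresis, normalised to DMSO negative control.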

[4] = molecular target: Myc proto-oncogene protein (Homo sapiens) (UniProt P01106); experiment: ATG_Myc_CIS: Attagene CIS-FACTORIAL HepG2 Assay for human Myelocytomatosis (Myc) Proto-Oncogene Transcription Factor (AID 2282990); settings: HepG2, Attagene cis-reporter transcription factor activity; actives raise or lower the signal
Chain of Myc proto-oncogene protein (Homo sapiens) (P01106 whole entry, looked up): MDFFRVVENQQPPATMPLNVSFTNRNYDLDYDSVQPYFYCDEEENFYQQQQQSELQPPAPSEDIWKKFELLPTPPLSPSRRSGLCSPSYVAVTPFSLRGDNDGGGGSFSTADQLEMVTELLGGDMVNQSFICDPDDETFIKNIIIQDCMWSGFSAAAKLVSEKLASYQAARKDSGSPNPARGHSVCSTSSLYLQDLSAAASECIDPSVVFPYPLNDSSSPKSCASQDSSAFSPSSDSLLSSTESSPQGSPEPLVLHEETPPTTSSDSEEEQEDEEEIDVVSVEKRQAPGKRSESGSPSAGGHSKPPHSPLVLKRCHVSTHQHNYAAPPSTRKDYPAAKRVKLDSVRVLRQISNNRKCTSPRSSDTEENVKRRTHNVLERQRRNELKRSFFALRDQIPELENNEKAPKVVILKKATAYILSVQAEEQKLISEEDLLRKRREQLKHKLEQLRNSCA
Procedure, shortened: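 HepG2, transient MRTU transfection (cis promoters, endogenous TFs); 24 h dosing; TriZol RNA → oligo(dT) RT → PCR → 6-FAM primer extension → HpaI cut → CE. Bidirectional fit vs DMSO.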

[5] = ATG_NF_kB_CIS: Attagene CIS-FACTORIAL HepG2 Assay for human Nuclear Factor Kappa B (NF-kB) (AID 2282991); settings: HepG2 Attagene cis-factorial NF-kB reporter mRNA; actives raise or lower the signal
Procedure, shortened: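 HepG2 cells transiently transfected with multiplexed cis-element reporter units measuring endogenous transcription factor activity; reporter mRNA read 24 h after dosing by RT-PCR, fluorescent labelling, HpaI digestion and capillary electrophoresis. Bidirectional fit against DMSO baseline.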

[6] = ATG_NRF2_ARE_CIS: Attagene CIS-FACTORIAL HepG2 Assay for human Nuclear Factor Erythroid 2 Related Factor 2 (NFR2) response to Antioxidant Response Elements (ARE) (AID 2282992); settings: HepG2 Attagene ARE/NRF2 reporter, transcription factor activity; actives raise or lower the signal;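 for AC50: reporter mRNA level measured by RT-PCR and capillary electrophoresis fluorescence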
Procedure, shortened: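 HepG2 cells transiently transfected with multiplexed cis-element reporter constructs, 24 h after chemical dosing; reporter mRNA quantified by RT-PCR, fluorescent primer extension, HpaI digestion and capillary electrophoresis. Bidirectional fit relative to DMSO.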

[7] = ATG_Oct_MLP_CIS: Attagene CIS-FACTORIAL HepG2 Assay for human Octamer-Binding Transcription Factor (Oct) (AID 2282993); settings: HepG2 Attagene cis-factorial Oct reporter, mRNA; actives raise or lower the signal
Procedure, shortened: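 HepG2, transient MRTU transfection, cis promoter elements; 24 h dosing; RT-PCR/CE fluorescence read-out of reporter mRNA; fit both directions vs DMSO.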

[8] = molecular target: Cellular tumor antigen p53 (Homo sapiens) (UniProt P04637); experiment: ATG_p53_CIS: Attagene CIS-FACTORIAL HepG2 Assay for human p53 Transcription Factor (AID 2282994); settings: HepG2 p53 cis-element reporter, Attagene mRNA; actives raise or lower the signal
Chain of Cellular tumor antigen p53 (Homo sapiens) (P04637 whole entry, looked up): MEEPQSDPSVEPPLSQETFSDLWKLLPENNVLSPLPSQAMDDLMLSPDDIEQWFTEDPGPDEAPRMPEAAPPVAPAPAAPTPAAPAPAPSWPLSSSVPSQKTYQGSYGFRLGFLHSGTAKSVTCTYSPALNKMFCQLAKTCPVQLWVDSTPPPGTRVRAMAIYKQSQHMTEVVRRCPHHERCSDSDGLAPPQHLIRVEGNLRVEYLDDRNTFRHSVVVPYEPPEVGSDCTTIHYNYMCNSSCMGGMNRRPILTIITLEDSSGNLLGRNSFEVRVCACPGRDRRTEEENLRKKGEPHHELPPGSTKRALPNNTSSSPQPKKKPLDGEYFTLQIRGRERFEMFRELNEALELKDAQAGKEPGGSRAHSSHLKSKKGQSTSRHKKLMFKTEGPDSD
Procedure, shortened: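 HepG2 cells transiently transfected with cis-regulated multiple reporter transcription units, dosed 24 h. Reporter mRNA measured by RT-PCR, 6-FAM primer extension, HpaI digestion and capillary electrophoresis; bidirectional fit relative to DMSO.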

[9] = BSK_3C_TissueFactor: BioMAP Diversity Plus: 3C Assay for Tissue Factor Biomarker Activity (AID 2282997); settings: BioMAP 3C HUVEC, tissue factor biomarker readout; actives raise or lower the signal
Procedure, shortened: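 Endothelial monolayers (human umbilical vein, primary) are dosed, incubated 24 h, and assayed for Tissue Factor by ELISA; DMSO serves as negative control for bidirectional fitting.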

[10] = BSK_3C_uPAR: BioMAP Diversity Plus: 3C Assay for Urokinase-type plasminogen activator receptor (uPAR) Biomarker Activity (AID 2282998); settings: BioMAP 3C HUVEC, uPAR biomarker ELISA; actives raise or lower the signal
Procedure, shortened: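 A multiplexed primary-cell system built on human umbilical vein endothelium was used, with chemical present for 24 h before reading. Cell-surface uPAR was detected by ELISA; signal change in either direction counted against DMSO.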

[11] = BSK_3C_VCAM1: BioMAP Diversity Plus: 3C Assay for Vascular cell adhesion molecule 1 (VCAM1) Biomarker Activity (AID 2282999); settings: BioMAP 3C HUVEC, VCAM1 ELISA, cytokine-stimulated; actives raise or lower the signal
Procedure, shortened: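 Endothelial cells from human umbilical vein are treated with test chemical. At 24 h, VCAM-1 is measured by ELISA, and responses in either direction are fitted relative to DMSO.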

[12] = BSK_4H_Eotaxin3: BioMAP Diversity Plus: 4H Assay for Eotaxin 3 Biomarker Activity (AID 2283000); settings: primary human endothelial cells (HUVEC); actives raise or lower the signal
Procedure, shortened: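 ELISA quantitation of CCL26 (Eotaxin-3) protein from chemically dosed human vascular endothelial cells at 24 h; increases and decreases both scored relative to DMSO-treated baseline.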

[13] = molecular target: Oxysterols receptor LXR-beta (Homo sapiens) (UniProt P55055); experiment: ATG_LXRb_TRANS: Attagene TRANS-FACTORIAL HepG2 Assay for human Liver X Receptor beta (LXRb) (AID 2282981; active = hit-call score of the fitted dose curve at least 0.9, where 1 is the maximum); settings: HepG2 Attagene TRANS GAL4-LXRb reporter, mRNA
Chain of Oxysterols receptor LXR-beta (Homo sapiens) (P55055 whole entry, looked up, the tested form may be a part): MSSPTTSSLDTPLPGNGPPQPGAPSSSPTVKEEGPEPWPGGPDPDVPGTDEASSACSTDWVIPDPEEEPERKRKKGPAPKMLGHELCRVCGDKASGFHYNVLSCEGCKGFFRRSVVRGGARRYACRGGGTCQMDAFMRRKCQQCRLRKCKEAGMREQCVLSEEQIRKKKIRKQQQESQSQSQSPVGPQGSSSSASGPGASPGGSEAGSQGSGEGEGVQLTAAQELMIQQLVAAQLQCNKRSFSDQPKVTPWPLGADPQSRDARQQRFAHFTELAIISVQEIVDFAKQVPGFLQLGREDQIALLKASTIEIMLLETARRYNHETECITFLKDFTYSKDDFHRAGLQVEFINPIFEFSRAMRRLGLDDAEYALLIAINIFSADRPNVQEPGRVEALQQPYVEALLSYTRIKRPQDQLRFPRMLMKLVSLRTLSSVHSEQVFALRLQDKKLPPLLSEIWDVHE
Procedure, shortened: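 Transient transfection HepG2 (multiplexed RTUs, GAL4-UAS); NR-Gal4 chimera; 24 h exposure; RNA → RT-PCR → 6-FAM primer extension → HpaI → CE; increase vs DMSO.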

[14] = molecular target: Transcriptional activator Myb (Homo sapiens) (UniProt P10242); experiment: ATG_Myb_CIS: Attagene CIS-FACTORIAL HepG2 Assay for human Myeloblastosis (Myb) Proto-Oncogene Transcription Factor (AID 2282986); settings: HepG2 Attagene CIS-FACTORIAL Myb reporter transcription; actives raise or lower the signal
Chain of Transcriptional activator Myb (Homo sapiens) (P10242 whole entry, looked up): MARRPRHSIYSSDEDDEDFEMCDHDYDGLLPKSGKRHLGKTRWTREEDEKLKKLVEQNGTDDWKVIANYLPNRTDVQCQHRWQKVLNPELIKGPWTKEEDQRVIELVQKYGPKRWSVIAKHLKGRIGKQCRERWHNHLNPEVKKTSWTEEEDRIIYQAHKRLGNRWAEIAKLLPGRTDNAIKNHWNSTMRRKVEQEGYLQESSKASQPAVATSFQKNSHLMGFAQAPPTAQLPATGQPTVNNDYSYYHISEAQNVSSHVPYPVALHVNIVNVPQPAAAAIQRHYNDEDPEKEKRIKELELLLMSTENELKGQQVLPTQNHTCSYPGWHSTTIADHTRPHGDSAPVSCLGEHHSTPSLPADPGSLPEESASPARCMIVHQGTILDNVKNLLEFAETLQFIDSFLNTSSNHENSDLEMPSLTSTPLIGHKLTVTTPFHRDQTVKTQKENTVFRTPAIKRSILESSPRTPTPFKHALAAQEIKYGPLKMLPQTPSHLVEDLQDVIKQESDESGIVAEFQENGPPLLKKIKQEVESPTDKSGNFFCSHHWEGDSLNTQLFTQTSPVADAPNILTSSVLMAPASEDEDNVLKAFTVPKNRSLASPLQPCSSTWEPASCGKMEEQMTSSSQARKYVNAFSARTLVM
Procedure, shortened: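 HepG2 cells were transiently transfected with cis-regulated multiple reporter transcription units reflecting endogenous Myb activity, then exposed to compound for 24 hours. Reporter mRNA was measured by RT-PCR with capillary electrophoresis; bidirectional fitting versus DMSO baseline.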

[15] = ATG_M_32_TRANS: Attagene TRANS-FACTORIAL HepG2 Assay for M32 Transcription Factor (Internal Marker) (AID 2282984; active = hit-call score of the fitted dose curve at least 0.9, where 1 is the maximum;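 note: transcript level of a background control reporter unit measured by RT-PCR and capillary electrophoresis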); settings: HepG2 Attagene TRANS M32 internal marker reporter
Procedure, shortened: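 Measures reporter mRNA induction in human HepG2 liver cells after 24 h chemical treatment. Transcripts from transiently transfected GAL4-UAS reporter units are amplified, fluorescently labelled and sized by capillary electrophoresis; gain of signal relative to DMSO.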

[16] = molecular target: Nuclear receptor subfamily 4 group A member 2 (Homo sapiens) (UniProt P43354); experiment: ATG_NURR1_TRANS: Attagene TRANS-FACTORIAL HepG2 Assay for human Nuclear Receptor Related Protein 1 (NURR1) (AID 2282985; active = hit-call score of the fitted dose curve at least 0.9, where 1 is the maximum); settings: HepG2 Attagene TRANS reporter, mRNA readout
Chain of Nuclear receptor subfamily 4 group A member 2 (Homo sapiens) (P43354 whole entry, looked up, the tested form may be a part): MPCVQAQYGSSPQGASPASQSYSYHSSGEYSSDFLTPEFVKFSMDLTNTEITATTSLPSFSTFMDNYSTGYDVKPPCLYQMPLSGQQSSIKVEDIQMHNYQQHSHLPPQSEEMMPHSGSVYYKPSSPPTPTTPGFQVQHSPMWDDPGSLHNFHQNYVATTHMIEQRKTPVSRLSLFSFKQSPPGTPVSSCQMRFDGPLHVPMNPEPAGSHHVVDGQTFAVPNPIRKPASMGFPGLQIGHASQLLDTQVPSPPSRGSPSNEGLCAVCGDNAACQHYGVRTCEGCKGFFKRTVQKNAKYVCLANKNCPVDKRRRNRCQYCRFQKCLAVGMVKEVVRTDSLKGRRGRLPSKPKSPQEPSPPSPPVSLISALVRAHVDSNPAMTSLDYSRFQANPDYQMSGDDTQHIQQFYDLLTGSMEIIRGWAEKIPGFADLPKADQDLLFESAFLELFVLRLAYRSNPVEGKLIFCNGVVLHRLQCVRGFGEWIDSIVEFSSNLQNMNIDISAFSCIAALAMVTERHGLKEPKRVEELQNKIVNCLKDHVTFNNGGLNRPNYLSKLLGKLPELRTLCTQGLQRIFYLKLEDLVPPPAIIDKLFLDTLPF
Procedure, shortened: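 Transient transfection of HepG2, human liver cells, with multiple GAL4-UAS reporter transcription units. Cells dosed 24 h, RNA isolated, reverse-transcribed, PCR-amplified, FAM-labelled, HpaI-digested, sized by capillary electrophoresis. DMSO served as negative control.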

[17] = molecular target: Oxysterols receptor LXR-alpha (Homo sapiens) (UniProt Q13133); experiment: ATG_LXRa_TRANS: Attagene TRANS-FACTORIAL HepG2 Assay for human Liver X Receptor alpha (LXRa) (AID 2282980; active = hit-call score of the fitted dose curve at least 0.9, where 1 is the maximum); settings: HepG2 Attagene TRANS reporter, LXRa transactivation
Chain of Oxysterols receptor LXR-alpha (Homo sapiens) (Q13133 whole entry, looked up, the tested form may be a part): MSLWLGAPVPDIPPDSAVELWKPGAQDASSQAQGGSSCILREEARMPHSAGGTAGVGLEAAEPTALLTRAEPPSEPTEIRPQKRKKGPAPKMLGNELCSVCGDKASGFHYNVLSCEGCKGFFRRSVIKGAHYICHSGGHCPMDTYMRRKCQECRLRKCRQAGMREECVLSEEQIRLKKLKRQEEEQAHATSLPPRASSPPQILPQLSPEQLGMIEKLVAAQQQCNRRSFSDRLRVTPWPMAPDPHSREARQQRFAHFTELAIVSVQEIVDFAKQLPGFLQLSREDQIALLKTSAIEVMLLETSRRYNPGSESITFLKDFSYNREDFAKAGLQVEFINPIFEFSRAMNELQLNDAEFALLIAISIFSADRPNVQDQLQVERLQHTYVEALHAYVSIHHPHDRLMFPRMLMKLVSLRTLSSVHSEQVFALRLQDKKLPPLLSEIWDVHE
Procedure, shortened: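 In this multiplexed TRANS system, compounds act on HepG2 cells carrying GAL4-UAS reporter units and a receptor-GAL4 fusion for 24 h. Induced reporter RNA is amplified, fluorescently labelled and sized by capillary electrophoresis, with DMSO as baseline.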

Measured: AC50

Cc1ccc(C)c(O)c1C
not listed: [13] | [14] | [15] | [16] | [17]
inactive: all other assays above

C[C@]12C=CC(=O)C=C1CC[C@@H]1[C@@H]2C(=O)C[C@@]2(C)[C@H]1CC[C@]2(O)C(=O)CO
not listed: [15] | [16] | [17]
inactive: all other assays above

CNCc1cc(F)ccc1Oc1ccc(Cl)c(Cl)c1
active: [9] 12.5 µM | [10] 30.9 µM
not listed: [2] | [13] | [14] | [15] | [16] | [17]
inactive: all other assays above

CCCc1cc(=O)[nH]c(=S)[nH]1
active: [12] 0.666 µM
not listed: [5] | [13] | [14] | [17]
inactive: all other assays above

CC1=C(/C=C/C(C)=C/C=C/C(C)=C/CO)C(C)(C)CCC1
active: [16] 2.86 µM | [4] 139 µM | [6] 44.2 µM | [11] 33 µM | [12] 15.6 µM
not listed: [17]
inactive: all other assays above

COc1ccc2c(c1)c(CC(=O)O)c(C)n2C(=O)c1ccc(Cl)cc1
not listed: [1] | [5] | [13] | [16]
inactive: all other assays above

Oc1ccc2ccccc2c1N=Nc1ccccc1
active: [6] 1.42 µM | [9] 6 µM | [12] 1.7 µM
not listed: [15]
inactive: all other assays above

COc1ccc(S(=O)(=O)N2C(=O)[C@@](c3ccccc3OC)(N3C[C@H](O)C[C@H]3C(=O)N(C)C)c3cc(Cl)ccc32)c(OC)c1
active: [14] 163 µM | [7] 38 µM | [8] 49.7 µM | [10] 20 µM | [11] 28.8 µM
inactive: [16] | [3] | [4] | [6] | [9] | [12]

CC=Cc1ccc(O)c(OC)c1
active: [6] 16.2 µM
not listed: [2] | [5] | [13] | [14] | [15] | [17]
inactive: all other assays above

C1CCC(SSC2CCCCC2)CC1
active: [3] 161 µM | [6] 75.5 µM | [9] 20 µM | [11] 26.5 µM | [12] 32.7 µM
not listed: [2] | [14] | [15] | [16]
inactive: all other assays above

O=C(OCCCCCOC(=O)c1ccccc1)c1ccccc1
not listed: [1] | [2] | [13] | [14] | [15]
inactive: all other assays above

NCC1(Cc2noc(=O)[nH]2)CCCCC1
not listed: [13] | [15]
inactive: all other assays above

CCCCN(CCCC)CCCC
not listed: [4] | [13] | [17]
inactive: all other assays above

Cc1ccc(Cl)cc1
not listed: [2] | [5] | [14] | [17]
inactive: all other assays above

O=[N+]([O-])C(CO)(CO)CO
not listed: [1] | [4] | [13] | [14] | [16]
inactive: all other assays above
